Source: PubChem (several laboratories)
HCT116 bCat-KO: beta-catenin-lacking colon tumor cell growth suppression; HCT116 beta-catenin knockout viability, CellTiter-Glo, 60 h; hits give low values; viability, % at 10 µM; 140,000 compounds, 1.5% hits; AID 818;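 active = viability at or under a set limit, the compound median less 4 SD, cut at about 6% in these data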;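 also: 0% = Hyamine 1622 control at 20 µM and 100% = untreated cell control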
L major viab: inhibitors of Leishmania major promastigote growth; Leishmania major promastigotes, resazurin fluorescence viability; inhibition, % at 10 µM; 200,000 compounds, 9% hits; in the data active = inhibition above about 50%;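 also: promastigotes grown with compound for 44 hours at 28 °C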
Ins promoter up: MIN6 insulin promoter up-regulation; MIN6 insulin promoter-GFP reporter, high-content imaging; hits give high values; 190,000 compounds, 0.3% hits; z-score at 5 µM;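 active = z-score above 3 at 5 µM with at least 500 cells counted in the well; inconclusive = wells under 500 cells, flagged as cytotoxic or low count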
Autophagy mod: alters autophagy in cells; MEF GFP-LC3 puncta imaging; test concentration mostly 10 µM; AID 463193; calls only at 10 µM (by protocol); 190,000 compounds, 0.98% hits;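 active = percentage of spot-positive cells more than 3 SD above its plate mean, without a fluorescence outlier flag or 80% toxicity; inconclusive = no clear call, values can overlap the other calls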;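 also: spot-positive cell cutoff set from DMSO-treated cells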
Insulin prom inh: TRM-6 insulin promoter activity inhibition; TRM-6 cells (human fetal islet line), insulin promoter-eGFP reporter, imaging; reporter expression induced with tamoxifen; inhibition, % at 2 µM; 130,000 compounds, 0.9% hits;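 active = inhibition above the mean plus 3 SD, with well images judged a real hit on visual review, cut at about 60% in these data, passing the limit was not always enough; inconclusive = inhibition over the cutoff but images rejected on review; inactive = inhibition not above the cutoff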
HCT116 PTEN-null: suppresses growth of cells with PTEN deletion; HCT116 PTEN-null viability, CellTiter-Glo, 60 h; hits give low values; viability, % at 10 µM; 140,000 compounds, 1.2% hits; AID 827;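 active = viability at or below a set limit, 4 SD under the median of all tested compounds, cut at about 3.7% in these data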;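 also: PTEN knockout HCT116 line with beta catenin targeted HCT116 as companion control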
Active calls of the source: *; i = inactive; u = inconclusive; x = no result shown; + = active, no number. Most compounds without a hit are left out; they make up all but 9.6% or so of the library.

SMILES	HCT116 bCat-KO	L major viab	Ins promoter up	Autophagy mod	Insulin prom inh	HCT116 PTEN-null
COc1ccc(CC(=O)Nc2ccc(-c3noc(-c4cc(OC)c(OC)c(OC)c4)n3)cc2)cc1	72	-5	-0.36	+	-26	65
Nc1cc2c(cc1C(=O)c1ccc(Cl)cc1)OCCO2	77	-5	-0.17	i	76*	80
Cc1ccccc1OCC1CN(CN2CCOCC2)C(=O)O1 (centres undefined)	99	-2	0.62	i	x	99
Cc1ccc(-n2c(N)c(C(=O)Nc3c(C)n(C)n(-c4ccccc4)c3=O)c3nc4ccccc4nc32)cc1	7	60*	-2.2	i	33	5
O=C(NCCN1CCOCC1)c1ccc([N+](=O)[O-])cc1[N+](=O)[O-]	96	71*	0.56	i	x	85
Cn1c(-c2ccc3c(c2)OCO3)cnc1N	100	7	-0.36	i	x	99
O=c1c2c(nc3c(-c4ccc(Cl)cc4)c[nH]n13)CCCC2	12	100*	-0.42	i	-18	14
CC1(C)CC(C2N3CC4(C)CN2CC(C)(C3)C4=O)CCO1 (centres undefined)	97	-5	x	i	-12	103
O=C(Nc1ccccc1)c1ccc(NCC2CCCO2)c(S(=O)(=O)N2CCOCC2)c1 (centres undefined)	99	1	-0.39	i	-55	94
COc1ccc(Nc2nc(N)nc(CN3CCC(Cc4ccccc4)CC3)n2)cc1	27	87*	x	i	0	27
COc1cc(C2C(C#N)=C(N)Oc3c2ccc2ccccc32)ccc1OCC(=O)Nc1cccc(C)c1 (centres undefined)	50	76*	0.26	i	21	41
Cc1nnc(SCC(=O)NC(=O)Nc2ccc3c(c2)OCCO3)s1	x	8	-0.23	+	x	x
Cc1cc(C)c(C(=O)CN2C(=O)NC3(CCCCCC3)C2=O)cc1C	x	11	-0.86	+	x	x
CCC(=O)c1ccc(OC(=O)c2ccc(Br)o2)cc1	x	-6	x	i	5	x
Cc1cccc(NC(=O)CSc2nnc(NC(=O)c3ccc(S(=O)(=O)N4CCOCC4)cc3)s2)c1C	87	87*	-0.99	i	0	92
Cc1nonc1NC(=O)CSc1nc2c(C)cccc2cc1C#N	x	-2	x	+	i	x
CCOc1ccc(NC(=O)CCC(=O)NNC(=O)c2ccco2)cc1	x	-6	-0.53	i	x	x
O=C(COc1cccc2ccccc12)NNC(=O)CSCCO	95	57*	0.11	i	-11	98
CCOc1ccc(/C=C/C(=O)c2cc(Br)ccc(=O)c2O)cc1	9	8	0.11	i	x	9
CCN(CC)S(=O)(=O)c1ccc(OC)c(NC(=O)c2ccc([N+](=O)[O-])cc2)c1	x	3	0.42	i	x	x
COc1ccc(C)cc1S(=O)(=O)N1CCN(Cc2ccccc2)CC1	91	4	0.02	i	-11	99
O=C(Nc1ccc(F)cc1F)c1c(C(F)(F)F)ccnc1Oc1ccccc1	x	x	0.5	x	x	x
Cc1ccc(NC(=O)CSc2nn(-c3ccc(Cl)cc3)c(=S)s2)cc1S(=O)(=O)N(C)C	13	97*	0.69	i	22	14
Cc1ccc2oc(-c3cccc(NC(=O)Cn4cnc5c(=O)n(C)c(=O)n(C)c54)c3)nc2c1	x	-2	-2.6	i	-35	x
CCOC(=O)C1CCCN(CCC(=O)Nc2ccc(C)c(C)c2)C1 (centres undefined)	x	31	-0.69	i	x	x
SMILES	HCT116 bCat-KO	L major viab	Ins promoter up	Autophagy mod	Insulin prom inh	HCT116 PTEN-null
COCCCNC(=S)NNC(=O)c1ccccn1	x	18	0.28	i	0	x
O=C(CN(C(=O)c1cccc([N+](=O)[O-])c1)C1CCCCC1)Nc1ccc(Cl)c([N+](=O)[O-])c1	71	70*	-2	i	0	66
Cc1ccc([N+](=O)[O-])cc1-c1ccc(/C=N\n2nnnc2N)o1	39	51*	-0.86	i	11	81
CCCN1C(=O)/C(=C\c2nc3ccccc3c(=O)[nH]2)c2ccccc21	x	100*	-0.08	i	x	x
O=C(N/N=C/c1ccc(O)cc1O)c1ccc(CN2C(=O)c3cccc4cccc2c34)cc1	x	100*	-3.9	i	x	x
COc1ccccc1-c1nc(C#N)c(N2CCN(C(c3ccccc3)c3ccccc3)CC2)o1	101	5	-0.51	i	73*	102
COc1ccc(C(=O)N2C(=S)NC(=O)/C2=C\c2ccc(C)cc2)cc1	95	1	0.87	i	-15	102
Cc1sc2nc(CN3CCC(C)CC3)nc(Cl)c2c1C	0.9*	26	-0.51	i	-6	0.8*
Fc1ccc(-c2csc(-c3ccncc3)n2)cc1	x	9	-0.18	i	-15	x
Cc1ccc(CN2C(=O)c3ccccc3NC2c2ccccn2)cc1 (centres undefined)	x	63*	-0.04	i	-43	x
CN(CC(=O)Nc1ccc(Cl)cc1)CC(=O)Nc1ccc(C(N)=O)cc1	x	1	-0.43	i	x	x
Cc1ccc(NC(=O)Cc2ccc3c(c2)CCCC3)cc1C	88	1	-0.23	i	8	95
CSCCC(NC(=O)c1cccc(S(=O)(=O)N2CCOCC2)c1)C(=O)Nc1ccc(F)cc1 (centres undefined)	92	73*	0.4	i	3	98
COC(=O)c1[nH]c2cccc(OC)c2c1NC(=O)CCN1CCN(c2cccc(Cl)c2)CC1	23	100*	-0.87	i	-47	21
CCCCOc1ccc(C(O)(CCC)CCN2CCOCC2)cc1 (centres undefined)	64	3	-1.1	i	-36	76
Cc1ccc(Nc2nc(N)nc(CN3CCN(Cc4ccc5c(c4)OCO5)CC3)n2)cc1C	x	34	-1.5	i	-300	x
O=C(CN1C(=O)/C(=C/c2cccc(Br)c2)SC1=S)NC1=NCCS1	x	18	0.83	i	x	x
CC1CCN(S(=O)(=O)c2ccc(NC(=O)CN3CCN(c4ccccc4)CC3)cc2)CC1	65	-6	0.48	i	-32	73
COCCNC(=S)Nc1ccc(N2CCCCC2)cc1	x	3	-0.4	i	x	x
COc1ccc(CNC(=O)c2c(O)c3cccc4c3n(c2=O)CCC4)cc1	92	-2	-0.74	i	31	81
CN(c1ccccc1)c1nc(N2CCCC2)nc(-n2ccnc2)n1	74	95*	-0.1	i	0	86
Cc1ccc(C(=O)NC(=S)Nc2ccc(CN3CCCCC3)cc2)c(C)c1	x	73*	-2.4	i	x	x
CCC(CC)C1=NN2C(=N)/C(=C\c3cc(C)n(-c4cccc(C)c4)c3C)C(=O)N=C2S1	98	44	0.38	+	36	95
CCO[C@H]1OC(C(=O)N2CCN(Cc3ccccc3)CC2)=C[C@@H](C2CCCCC2)[C@@H]1CCCO	x	4	x	i	x	x
O=C1C(C2=C(O)c3ccccc3C2=O)=Nc2ccccc21	8	100*	-0.12	i	-440	2.8*
